IL-1B inflam inh: blocks inflammasome-driven IL-1 beta release; 360,000 tested, 4.7% active; activity change, % at 57.5 µM; AID 743279; THP-1 LPS/ATP IL-1B secretion, AlphaLISA, 16 h; active compounds read low; in the data active means activity change below about -50%; inconclusive means mostly about -30% to -49%
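Secreted IL-1B measured by AlphaLISA bead assay after 16 h compound exposure of THP-1 cells; compounds (final up to 57.5 uM) added 1 h before LPS (250 ng/mL) and ATP (1.25 mM) stimulation; lower signal means less secretion.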
RORgamma inh: inhibitors of mouse ROR gamma transcriptional activity. 310,000 tested, 5.4% active. P51450. Drosophila S2 Gal4-RORgamma UAS-luciferase reporter, 20 h. Potency, µM (doses to about 53.6 µM), actives largely listed as inhibitors. AID 2551; further: nearly all actives have a fitted effect of over 60% in size
Target sequence (P51450 whole entry, looked up, the tested form may be a part): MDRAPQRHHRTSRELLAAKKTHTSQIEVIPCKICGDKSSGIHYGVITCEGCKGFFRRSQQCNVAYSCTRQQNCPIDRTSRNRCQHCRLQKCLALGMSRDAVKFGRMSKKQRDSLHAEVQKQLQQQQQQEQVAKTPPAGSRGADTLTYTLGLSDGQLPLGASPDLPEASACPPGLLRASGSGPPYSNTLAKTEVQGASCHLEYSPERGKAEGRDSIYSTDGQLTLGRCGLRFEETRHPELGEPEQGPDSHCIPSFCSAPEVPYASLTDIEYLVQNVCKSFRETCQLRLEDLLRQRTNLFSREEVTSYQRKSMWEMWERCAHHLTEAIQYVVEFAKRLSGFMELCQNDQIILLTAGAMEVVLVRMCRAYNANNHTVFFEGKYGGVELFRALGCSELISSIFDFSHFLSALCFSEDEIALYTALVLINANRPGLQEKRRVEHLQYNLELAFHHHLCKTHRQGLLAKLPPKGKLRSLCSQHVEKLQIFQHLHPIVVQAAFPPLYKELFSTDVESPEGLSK
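Schneider cells (Drosophila), stable Gal4 DBD–ROR gamma + UAS-luc; 1 hr cmpd preincubation; Cu2+ induction 700 uM final; 20 hr ambient; luminescence.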
MCF10A rerep: DNA re-replication induction in MCF 10a cells | MCF 10A DNA re-replication, Hoechst nuclear intensity, 48 h | Potency, µM (doses to about 46.1 µM), most hits filed as activators | 350,000 tested, 2.9% active | AID 624296; further: nearly all actives have a fitted effect of over 50% in size
SW480 rerep: inducers of DNA re-replication in SW480 colon cancer cells. SW480 DNA re-replication, Hoechst DNA content imaging, 48 h. Potency, µM (titrated, usually from 46.1 µM), usual class: activators. 340,000 tested, 1.8% active. AID 624297; further: nearly all actives have a fitted effect of over 55% in size
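Image-based DNA-content assay: after two days of treatment, nuclei were labelled with the DNA dye Hoechst and imaged, and hits were compounds raising the count of nuclei showing high fluorescence intensity.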
VP16 counter: Gal4-VP16 reporter inhibition counter-screen; Drosophila S2 Gal4-VP16 UAS-luciferase, luminescence, 20 h; Potency, µM (doses to about 53.6 µM), most hits filed as inhibitors; AID 2546; 310,000 tested, 3.5% active;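 further: Gal4-VP16 expression switched on by copper sulfate through the metallothionein promoter; nearly all actives have a fitted effect of over 50% in size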
Numbers stand for hits; i = inactive; ? = inconclusive; nt = no result shown; [ ] = remark or other dose. Most compounds without a hit are left out; they make up all but 11% or so of the library. Unless noted, the call rests on the fitted dose curve; in most records, active means well fitted curve in the direction sought with a large enough effect; inconclusive means small, poorly fitted or top-dose-only effect, or another doubt; inactive means no such curve, though single readings can be large; an effect the other way counts as inactive or inconclusive.

SMILES	IL-1B inflam inh	RORgamma inh	MCF10A rerep	SW480 rerep	VP16 counter
O=C(CCC(=O)Nc1cccc([N+](=O)[O-])c1)N/N=C/c1cccs1	i	i	i	?	i
CCN1C(=O)C(CC(=O)Nc2ccc(OC)cc2)N(CCc2ccccc2)C1=S (configuration not stated)	-76	i	i	i	i
COc1ccc(C2CC(c3cccc(Cl)c3)=NN2c2ccc(S(N)(=O)=O)cc2)cc1 (configuration not stated)	?	nt	1.3µM	2.06µM	nt
CCOC(=O)c1cnc(-n2nc(C)cc2C)nc1NC(C)c1ccccc1 (configuration not stated)	i	1.4µM	i	i	2.2µM
CCc1nnc(NC(=O)CSCc2cc(=O)n3ccsc3n2)s1	i	i	i	i	i
CC(=O)Nc1ccc(OCC(O)CN2CCN(S(=O)(=O)c3ccc(NC(C)=O)cc3)CC2)cc1 (configuration not stated)	i	i	i	i	i
COC(=O)[C@@]12C[C@@H](CC(=O)N3CCN(C(=O)C4CC4)CC3)C(=O)N(Cc3ccc4c(c3)OCO4)C1=CCC(C)(C)C2	i	nt	nt	nt	nt
CCN(C(=O)Cn1nc(C)n2c(cc3cc(C)ccc32)c1=O)c1ccccc1	-51.3	i	i	i	i
COCCC(=O)N1CCC(Oc2ccc(C(=O)NCc3nccn3C)cc2)CC1	i	i	i	i	i
ON=C1c2cc(OCCN3CCCCC3)ccc2-c2ccc(OCCN3CCCCC3)cc21	-97.2	?	i	i[9.22 µM]	i
COc1ccc(-n2cc(-c3ccccc3)c3c(N4CCN(CCO)CC4)ncnc32)cc1	?	i	i	?	?
Cc1cc(C)cc(NC(=O)NCC2CCN(Cc3cc(C)ccc3C)CC2)c1	i	i	i	i	i
CCN(CC(=O)Nc1ccccc1C(=O)Nc1ccccc1)Cc1nc2ccccc2c(=O)[nH]1	i	3.55µM	i	i	?
COc1ccc(OC)c(NC(=O)CCN2CCN(CCO)CC2)c1	i	i	i	i	i
CCNC(=O)Nc1nc2ccccc2s1	i	i	i	?	i
Cc1ccc(C(=O)NC(=S)Nc2ccc(N3CCOCC3)cc2)c(C)c1	i	2.5µM	i	i	25µM
Cc1cc([N+](=O)[O-])ccc1NC(=O)/C=C/c1cccs1	?	?	i	i	?
CC(C)(C)c1cc(OC(=O)C2CCCC2)ccc1O	?	?	?	?	11µM
CC(=O)/C(=N/Nc1cccc(Cl)c1)Sc1nnc(C(O)c2ccccc2)n1-c1ccccc1 (configuration not stated)	i	i	i	i	i
CCN(CC)S(=O)(=O)c1ccc(N2CCOCC2)c(NC(=O)COc2ccccc2C)c1	-56	nt	i	i	nt
CCOC(=O)CCN1C(=O)[C@H]2[C@H]3[C@H](O)[C@H](O)C/C(=N/O[C@@H]4O[C@@H](COC(C)=O)[C@@H](OC(C)=O)[C@@H](OC(C)=O)[C@H]4OC(C)=O)[C@H]3CC[C@@H]2C1=O	nt	i[10 µM]	nt	nt	i[10 µM]
Cc1ccc(C(=O)Nc2cccc(NC(=O)c3cccs3)c2)c(C)c1	i	i	i	i	i
CCOC(=O)[C@]12CCCC=C1N(Cc1ccccc1)C(=O)[C@H](CC(=O)N1CCC(c3ccccc3)CC1)C2	i	nt	nt	nt	nt
Cc1ccc(-n2cc(-c3ccccc3)c3c(=O)[nH]cnc32)cc1	i	i	23.1µM	i	i
CSc1cccc(NC(N)=S)c1	i	i	i	i	i
SMILES	IL-1B inflam inh	RORgamma inh	MCF10A rerep	SW480 rerep	VP16 counter
CCc1ccc2c(c1)C1(NN=C(c3ccc(C)cc3)S1)C(=O)N2 (configuration not stated)	-100.0	3.98µM	6.51µM	?	3.55µM
CC(C)Cn1c(SCC(=O)N2CCc3ccccc3C2)nc2cc(Cl)ccc2c1=O	i	?	?	i	?
COc1cc(C(=S)N2CCN(c3cccc(Cl)c3)CC2)ccc1O	i	i	14.6µM	20.6µM	i
CCOC(=O)c1sc2nc(Cc3ccc(Cl)cc3)[nH]c(=S)c2c1C	i	2.8µM	i	i	?
CC1(C)CC(=O)C2=C(C1)Oc1nc3ccccc3cc1C2C(C#N)C#N (configuration not stated)	-93	3.2µM	9.2µM	?	?
Cc1ccc(-n2cc(-c3ccccc3)c3c(N4CCN(C)CC4)ncnc32)cc1	i	i	20.6µM	i	i
COc1ccccc1C(=O)Nc1ccc2c(c1)nc(CCNC(=O)c1ccccc1)n2C	nt	i	6.5µM	13µM	i
COc1ccccc1CN1CC(C(=O)NCCn2ccc(C)n2)CCC1=O (configuration not stated)	i	i	i	?	i
CC(=O)N(O)C/C=C/c1cccc(Oc2ccccc2)c1	nt	?	nt	nt	i
CN(C(=O)c1ccc(-c2nn(C)c(=O)c3ccccc23)cc1)C1CCCCC1	?	i	i	i	i
COC(=O)c1sc(S(=O)(=O)NC(Cc2ccccc2)C(=O)O)c(C(=O)OC)c1C (configuration not stated)	i	nt	i	i	nt
Cc1c(N2C(=O)/C(=C/C3CC=CCC3)SC2=S)c(=O)n(-c2ccccc2)n1C (configuration not stated)	-59	i	?	i	i
CC(=O)Nc1cccc(Oc2nc(C(F)(F)F)nc3ccccc23)c1	i	i	i	i	i
COC(=O)CCc1c(C)c(C(=O)c2ccc(F)cc2)c2ccccn12	i	i	i	i	i
O=[N+]([O-])c1ccc(O)c(C2=NNC(c3ccccc3F)C2)c1 (configuration not stated)	-58	6.3µM	3.7µM	i	?
CC(=O)C1=C(S(=O)(=O)c2ccc(C)cc2)CS(=O)(=O)C1	?	?	14.6µM	14.6µM	i[10 µM]
COC(=O)c1cccc(NC(=O)Nc2ccc(Cl)c(Cl)c2)c1	-85.1	?	?	i	i
O=C(NCc1ccco1)C1CCN(S(=O)(=O)c2cccc([N+](=O)[O-])c2)CC1	i	i	i	i	i
Cc1ccc(SCc2nnc(NC(=O)c3ccccc3)s2)cc1	i	i	i[0.0737 µM]	?	i
CCN(Cc1nc(-c2ccc(Cl)cc2)no1)CC1CCCO1 (configuration not stated)	i	i	?	i	i
COc1ccc(-c2n[nH]c3c2CN(C(=O)c2ccccc2)CC3)cc1	i	i	i	i	?
COc1ccc(OC)c(/C=C/C(=O)Nc2cccc(S(=O)(=O)NC3=NCCCCC3)c2)c1	i	nt	?	i	nt
CCOC(=O)C1=C(C)NC(=S)NC1c1ccc(-c2ccc(Cl)cc2)o1 (configuration not stated)	i	2.5µM	?	i	6.3µM
